# Measured values reported in PubChem BioAssay (EPA / NIEHS).
# Activity calls are given as the source filed them. How the source made its calls: active means hit-call score of the fitted dose curve at least 0.9, where 1 is the maximum; inactive means score below 0.9.
# Assays:
# [1] = read-out: Vascular cell adhesion molecule 1 (VCAM1), VCAM1 (gene 7412); assay: BSK_hDFCGF_VCAM1: BioMAP Diversity Plus: hDFCGF Assay for Vascular cell adhesion molecule 1 (VCAM1) Biomarker Activity (AID 2283065); conditions: primary human foreskin fibroblasts; actives raise or lower the signal;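 on AC50: VCAM-1 protein level quantified by ELISA after 24 h chemical exposure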
# Outline: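 ELISA readout of VCAM-1 on human dermal fibroblast primary cultures, 24 h after chemical exposure. Gain or loss of signal fitted in both directions against DMSO baseline.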
# [2] = read-out: Plasminogen activator inhibitor-1 (PAI1), SERPINE1 (gene 5054); assay: BSK_hDFCGF_PAI1: BioMAP Diversity Plus: hDFCGF Assay for Plasminogen activator inhibitor-1 (PAI1) Biomarker Activity (AID 2283066); conditions: primary human foreskin fibroblasts; actives raise or lower the signal
# Outline: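 PAI-1 levels in human dermal foreskin fibroblasts were quantified by ELISA 24 h after dosing, with gain or loss analysed against DMSO. Overt cytotoxicity was checked by sulforhodamine B total-protein staining in parallel cultures.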
# [3] = read-out: Intercellular Adhesion Molecule 1 (ICAM1), ICAM1 (gene 3383); assay: BSK_KF3CT_ICAM1: BioMAP Diversity Plus: KF3CT Assay for Intercellular Adhesion Molecule 1 (ICAM1) Biomarker Activity (AID 2283067); conditions: primary human keratinocytes with fibroblasts; actives raise or lower the signal
# Outline: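 Cell-surface ICAM-1 was measured by ELISA 24 h after dosing primary human skin keratinocytes co-cultured with fibroblasts. Parallel SRB staining tracked overt cytotoxicity. Gain or loss of signal was fitted relative to DMSO.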
# [4] = read-out: Interferon-gamma inducible Protein 10 (IP10), CXCL10 (gene 3627); assay: BSK_KF3CT_IP10: BioMAP Diversity Plus: KF3CT Assay for Interferon-gamma inducible Protein 10 (IP10) Biomarker Activity (AID 2283068); conditions: primary human keratinocytes with fibroblasts; actives raise or lower the signal
# Outline: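 ELISA read-out of IP-10 after 24 h chemical dosing of human skin primary co-culture (keratinocytes, foreskin fibroblasts). Gain or loss of signal relative to DMSO, bidirectional curve fit.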
# [5] = BSK_KF3CT_SRB: Viability Assessment in the BioMAP Diversity Plus: KF3CT Assay (AID 2283069); conditions: primary human keratinocytes with fibroblasts
# Outline: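 Cytotoxicity was gauged by SRB staining (0.1% SRB, 10% TCA fixation, 560 nm) of parallel cultures at 24 h. The cells were primary human skin keratinocytes co-cultured with fibroblasts, and activity was fitted in both directions against DMSO.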
# [6] = read-out: Interleukin-1 alpha (IL1a), IL1A (gene 3552); assay: BSK_KF3CT_IL1a: BioMAP Diversity Plus: KF3CT Assay for Interleukin-1 alpha (IL1a) Biomarker Activity (AID 2283070); conditions: primary human keratinocytes with fibroblasts; actives raise or lower the signal
# Outline: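 IL-1a was detected by ELISA 24 h after chemical treatment of a co-culture of human skin keratinocytes and foreskin fibroblasts. Gain or loss of signal was fitted against the DMSO baseline.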
# [7] = read-out: TIMP metallopeptidase inhibitor 2 (TIMP2), TIMP2 (gene 7077); assay: BSK_KF3CT_TIMP2: BioMAP Diversity Plus: KF3CT Assay for TIMP metallopeptidase inhibitor 2 (TIMP2) Biomarker Activity (AID 2283071); conditions: primary human keratinocytes with fibroblasts; actives raise or lower the signal
# Outline: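 TIMP-2 measured by ELISA at 24 h in human keratinocyte/fibroblast primary co-cultures exposed to chemicals. Both increases and decreases were fitted against DMSO. Parallel cultures were stained with SRB for total protein as an overt-cytotoxicity check.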
# [8] = read-out: Transforming growth factor beta 1 (TGFb1), TGFB1 (gene 7040); assay: BSK_KF3CT_TGFb1: BioMAP Diversity Plus: KF3CT Assay for Transforming growth factor beta 1 (TGFb1) Biomarker Activity (AID 2283072); conditions: primary human keratinocytes with fibroblasts; actives raise or lower the signal
# Outline: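 ELISA quantifies TGF-b1 at 24 h post-dose in a primary human skin co-culture of keratinocytes and fibroblasts, with gain or loss judged against DMSO. Parallel SRB total-protein staining flags overt cytotoxicity.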
# [9] = read-out: C-C motif chemokine 2 (Homo sapiens) (UniProt P13500); assay: BSK_KF3CT_MCP1: BioMAP Diversity Plus: KF3CT Assay for Monocyte Chemoattractant Protein 1 (MCP1/CCL2) Biomarker Activity (AID 2283073); conditions: primary human keratinocytes with fibroblasts; actives raise or lower the signal
# Outline: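 ELISA read-out of MCP-1, 24 h post-dose, in primary human skin keratinocytes co-cultured with fibroblasts. Parallel SRB staining monitors cytotoxicity; changes fitted both directions relative to DMSO.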
# [10] = read-out: urokinase plasminogen activator (uPA), PLAU (gene 5328); assay: BSK_KF3CT_uPA: BioMAP Diversity Plus: KF3CT Assay for urokinase plasminogen activator (uPA) Biomarker Activity (AID 2283075); conditions: primary human keratinocytes with fibroblasts; actives raise or lower the signal
# Outline: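 ELISA read-out of uPA 24 h after dosing human skin keratinocytes co-cultured with foreskin fibroblasts. Signal change fitted both ways relative to DMSO; sulforhodamine B on parallel cultures marks overt cytotoxicity.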
# CD40, CD40 (gene 958) = assay: BSK_LPS_CD40: BioMAP Diversity Plus: LPS Assay for CD40 Biomarker Activity (AID 2283076); conditions: primary human HUVEC with PBMC; actives raise or lower the signal
# Outline: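 In the LPS system of human endothelial cells with peripheral blood mononuclear cells, CD40 levels were read by ELISA 24 h post-treatment. Signal changes in either direction were fitted against the DMSO baseline, with parallel SRB protein staining.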
# [11] = read-out: Interleukin-8 (IL8), CXCL8 (gene 3576); assay: BSK_LPS_IL8: BioMAP Diversity Plus: LPS Assay for Interleukin-8 (IL8) Biomarker Activity (AID 2283078); conditions: primary human HUVEC with PBMC; actives raise or lower the signal
# Outline: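 ELISA read-out of IL-8 after 24 h chemical treatment of LPS-activated endothelial/PBMC human primary co-cultures. Changes either up or down relative to DMSO; overt cytotoxicity checked by sulforhodamine B staining in parallel wells.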
# [12] = BSK_LPS_SRB: Viability Assessment in the BioMAP Diversity Plus: LPS Assay (AID 2283079); conditions: primary human HUVEC with PBMC;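 further: total protein by sulforhodamine B absorbance as a cytotoxicity measure; measured one day after compound addition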
# Outline: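 SRB viability endpoint: cells fixed with 10% TCA, stained with 0.1% SRB, read at 560 nm, 24 h post-dose. HUVEC/PBMC co-culture; signal change in either direction scored relative to DMSO.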
# [13] = read-out: Interleukin-1 alpha (IL1a), IL1A (gene 3552); assay: BSK_LPS_IL1a: BioMAP Diversity Plus: LPS Assay for Interleukin-1 alpha (IL1a) Biomarker Activity (AID 2283080); conditions: primary human HUVEC with PBMC; actives raise or lower the signal
# Outline: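 Readout is IL-1a level by ELISA, 24 h post-dose, fitted as gain or loss relative to DMSO. System: LPS-activated human primary co-culture of vascular endothelium and peripheral blood mononuclear cells, with parallel SRB total-protein cytotoxicity.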
# [14] = read-out: Monocyte Chemoattractant Protein-1 (MCP1), CCL2 (gene 6347); assay: BSK_LPS_MCP1: BioMAP Diversity Plus: LPS Assay for Monocyte Chemoattractant Protein-1 (MCP1) Biomarker Activity (AID 2283081); conditions: primary human HUVEC with PBMC; actives raise or lower the signal;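 on AC50: co-culture stimulated with LPS; secreted MCP-1 protein quantified by ELISA in culture supernatant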
# Outline: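 Secreted MCP-1 read by ELISA at 24 h post-dosing in an LPS-activated co-culture of endothelial cells with peripheral blood mononuclear cells. Fits run in both directions, DMSO as baseline; parallel SRB staining tracks overt cytotoxicity.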
# [15] = BSK_LPS_PGE2: BioMAP Diversity Plus: LPS Assay for Prostaglandin E2 (PGE2) Biomarker Activity (AID 2283082); conditions: primary human HUVEC with PBMC; actives raise or lower the signal
# Outline: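 PGE2 release measured by ELISA in an LPS-activated co-culture of human umbilical vein endothelial cells and peripheral blood mononuclear cells, read at 24 h post-dosing. DMSO served as baseline for bidirectional curve fitting.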
# [16] = read-out: Macrophage colony-stimulating factor (MCSF), CSF1 (gene 1435); assay: BSK_LPS_MCSF: BioMAP Diversity Plus: LPS Assay for Macrophage colony-stimulating factor (MCSF) Biomarker Activity (AID 2283083); conditions: primary human HUVEC with PBMC; actives raise or lower the signal
# Outline: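 Bidirectional fitting against DMSO was applied to M-CSF levels read by ELISA at 24 h post-dose. The system pairs human umbilical vein endothelium with peripheral blood mononuclear cells; parallel SRB staining tracked cytotoxicity.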
# [17] = read-out: Tissue Factor, F3 (gene 2152); assay: BSK_LPS_TissueFactor: BioMAP Diversity Plus: LPS Assay for Tissue Factor Biomarker Activity (AID 2283084); conditions: primary human HUVEC with PBMC; actives raise or lower the signal
# Outline: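 Compound was added to an endothelial cell/PBMC co-culture, and after 24 h tissue factor (CD142) was read by ELISA. Gain or loss of signal was fitted against a DMSO baseline, and parallel SRB staining (560 nm) tracked overt cytotoxicity.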
compound,measurement,setting,value
OCc1ccco1,outcome,[1],inactive
same,outcome,[2],inactive
same,outcome,[3],inactive
same,outcome,[4],inactive
same,outcome,[5],inactive
same,outcome,[6],inactive
same,outcome,[7],inactive
same,outcome,[8],inactive
same,outcome,[9],inactive
same,outcome,[10],inactive
same,outcome,"CD40, CD40 (gene 958)",inactive
same,outcome,[11],inactive
same,outcome,[12],inactive
same,outcome,[13],inactive
same,outcome,[14],inactive
same,outcome,[15],inactive
same,outcome,[16],inactive
same,outcome,[17],inactive
CC12CC1(C)C(=O)N(c1cc(Cl)cc(Cl)c1)C2=O (centres undefined),outcome,[1],inactive
same,outcome,[2],inactive
same,outcome,[3],inactive
same,outcome,[4],inactive
same,outcome,[5],inactive
same,outcome,[6],inactive
same,outcome,[7],inactive
same,outcome,[8],inactive
same,outcome,[9],inactive
same,outcome,[10],inactive
same,outcome,"CD40, CD40 (gene 958)",inactive
same,outcome,[12],inactive
same,outcome,[13],inactive
same,outcome,[14],inactive
same,outcome,[15],inactive
same,outcome,[16],inactive
same,outcome,[17],inactive
ClCC(Cl)CCl,outcome,[1],inactive
same,outcome,[2],inactive
same,outcome,[3],inactive
same,outcome,[4],inactive
same,outcome,[5],inactive
same,outcome,[6],inactive
same,outcome,[7],inactive
same,outcome,[8],inactive
same,outcome,[9],inactive
same,outcome,[10],inactive
same,outcome,"CD40, CD40 (gene 958)",inactive
same,outcome,[12],inactive
same,outcome,[13],inactive
same,outcome,[14],inactive
same,outcome,[16],inactive
same,outcome,[17],inactive
CC(C)(C)CC(C)(C)c1ccc(O)cc1,AC50,[1],10.8 µM (active)
same,AC50,[2],8.03 µM (active)
same,AC50,[3],11.3 µM (active)
same,AC50,[4],10.1 µM (active)
same,AC50,[5],6.93 µM (active)
same,AC50,[6],7.85 µM (active)
same,AC50,[7],7.95 µM (active)
same,AC50,[9],6.72 µM (active)
same,AC50,[10],9.6 µM (active)
same,AC50,"CD40, CD40 (gene 958)",7.8 µM (active)
same,AC50,[12],12.9 µM (active)
same,AC50,[13],8.47 µM (active)
same,AC50,[14],10.5 µM (active)
same,AC50,[16],9.26 µM (active)
same,AC50,[17],9.02 µM (active)
CCN1CCC2(CC1)COc1cc3c(cc12)N(C(=O)c1ccc(-c2ccc(-c4nnc(C)o4)cc2C)cc1)CC3,AC50,[1],7.34 µM (active)
same,AC50,[2],9.28 µM (active)
same,AC50,[3],28.6 µM (active)
same,AC50,[4],28.4 µM (active)
same,AC50,[5],20.8 µM (active)
same,AC50,[6],31.4 µM (active)
same,AC50,[7],17.9 µM (active)
same,AC50,[8],18.7 µM (active)
same,AC50,[9],27 µM (active)
same,AC50,[10],29.9 µM (active)
same,AC50,"CD40, CD40 (gene 958)",9.75 µM (active)
same,AC50,[11],14.1 µM (active)
same,AC50,[12],14.7 µM (active)
same,AC50,[13],9.03 µM (active)
same,AC50,[14],16.8 µM (active)
same,outcome,[15],inactive
same,AC50,[16],16.7 µM (active)
same,AC50,[17],18.7 µM (active)
